We go through eight compounds from PubChem BioAssay (NCI).

Compounds without any hit were thinned out: in the full panel of roughly 83,000, 20% have a hit.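 96-well plates, one dose, 48 hours. Percent growth reported; active if below 10.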 Values without a mark were called inactive. The source made the active and inactive calls.

Among the test systems are NCI-H23 lung; NCI-H226 lung; NCI-H322M lung; NCI-H460 lung; HOP-92 NSCLC; NCI-H522 lung; A549/ATCC NSCLC; 786-0 renal; COLO 205 colon; DU-145 prostate; K-562 leukemia; MALME-3M melanoma; MDA-MB-231 breast; RXF 393 renal; SF-268 CNS; SF-295 CNS; SF-539 CNS; UACC-257 melanoma; M14 melanoma; HOP-62 NSCLC.
Common to all, as to assay: NCI-60 one-dose screen, 48 h (100 = growth as untreated, 0 = no growth, -100 = all killed)
Holding throughout (details): 10 µM unless noted

Consider `CS(=O)(=O)Nc1cc(-c2ccc3ncnc(Nc4ccc(F)c(Cl)c4)c3c2)ccc1Cl`, for which the growth in the test on NCI-H23 lung is 48.9%; in the test on NCI-H226 lung, 70.1%; in the test on NCI-H322M lung, 24.7%; in the test on NCI-H460 lung, 44.7%; with HOP-92 NSCLC, -6.71% (active); in the test on NCI-H522 lung it was 19%. Besides, the growth with A549/ATCC NSCLC was 31.6%; in the test on 786-0 renal, 50.3%; with COLO 205 colon, 58.7%; with DU-145 prostate, 39.8%; in the test on K-562 leukemia it was 39.4%; with MALME-3M melanoma, 53.4%. Also, the growth with MDA-MB-231 breast is 54.3%; in the test with RXF 393 renal, 22%; with SF-268 CNS, 52.7%; in the test on SF-295 CNS it was 15.6%; in the test on SF-539 CNS it was 52.1%; in the test with UACC-257 melanoma, 59.6%.
On to `CN(C)CCCn1c2c(c3ccncc3c1=O)C(=O)c1ccccc1-2`, for which the growth is -23.1% (active) in the test with NCI-H23 lung; -53.1% (active) in the test with NCI-H226 lung; 21.2% with NCI-H322M lung; -9.77% (active) in the test on NCI-H460 lung; -18.1% (active) in the test with HOP-92 NSCLC; -22.5% (active) in the test with NCI-H522 lung. Besides, the growth in the test on A549/ATCC NSCLC is 30.2%; in the test on 786-0 renal, 5.98% (active); with COLO 205 colon it was 10.6%; in the test on DU-145 prostate, -8.23% (active); in the test on K-562 leukemia, -61.6% (active); with MALME-3M melanoma, -55.8% (active). For the same compound, the growth was 8.66% (active) in the test on MDA-MB-231 breast; -15.7% (active) in the test with RXF 393 renal; -15.3% (active) in the test with SF-268 CNS; 1.81% (active) in the test on SF-295 CNS; -17% (active) in the test on SF-539 CNS; -30.3% (active) in the test with UACC-257 melanoma. For the same compound, in the test on M14 melanoma, the growth was -36.5% (active).
`COc1cc(/C=C2\C(=O)N(CCCOc3cc(O)c4c(=O)cc(-c5ccccc5)oc4c3)c3ccccc32)cc(OC)c1O`: the growth in the test on NCI-H23 lung was 87.9%; in the test on NCI-H226 lung it was 94.5%; with NCI-H322M lung, 89.9%; with HOP-62 NSCLC it was 71.7%; with NCI-H460 lung it was 89.4%; with HOP-92 NSCLC, 72.1%. Besides, the growth with A549/ATCC NSCLC was 74.5%; in the test with 786-0 renal, 92.8%; in the test on COLO 205 colon, 82.6%; in the test on DU-145 prostate it was 86.2%; with K-562 leukemia, 21.2%; in the test on MALME-3M melanoma it was 78.5%. The growth in the test with MDA-MB-231 breast is 97.5%; in the test with RXF 393 renal, 91.6%; in the test on SF-268 CNS it was 78.5%; in the test with SF-295 CNS it was 101%; with SF-539 CNS it was 80.7%; in the test on UACC-257 melanoma it was 90.9%. The growth in the test with M14 melanoma is 57.1%.
Take `CSc1nc(-c2ccco2)c(C#N)c(=O)n1C`: the growth in the test on NCI-H23 lung was 66.1%; in the test on NCI-H226 lung it was 101%; in the test on NCI-H322M lung, 89.6%; with NCI-H460 lung, 105%; in the test with HOP-92 NSCLC it was 91.6%; with NCI-H522 lung it was 100%. Moreover, the growth in the test on A549/ATCC NSCLC is 100%; in the test with 786-0 renal, 104%; in the test with COLO 205 colon, 97.2%; in the test on DU-145 prostate it was 106%; in the test with K-562 leukemia, 101%; in the test on MALME-3M melanoma, 88.8%. Moreover, the growth was 107% in the test on MDA-MB-231 breast; 112% in the test on RXF 393 renal; 106% in the test on SF-268 CNS; 97.9% with SF-295 CNS; 89.7% with SF-539 CNS; 96.9% in the test on UACC-257 melanoma. Moreover, in the test on M14 melanoma, the growth was 108%.
Consider `COc1ccccc1S(=O)(=O)Nc1ccc2c3c(cc(CCC(=O)NCCCCNc4cccc5c4C(=O)N(C4CCC(=O)NC4=O)C5=O)cc13)C(=O)N2C` (stereo not given), for which the growth in the test on NCI-H23 lung is 70.3%; with NCI-H226 lung, -0.85% (active); in the test with NCI-H322M lung, -3.45% (active); in the test on HOP-62 NSCLC it was 2.74% (active); with NCI-H460 lung, 97.8%; in the test on HOP-92 NSCLC it was -10.7% (active). The growth in the test with A549/ATCC NSCLC was 56.1%; in the test on 786-0 renal it was 20.4%; in the test on COLO 205 colon it was 2.62% (active); in the test on DU-145 prostate, 75.9%; with K-562 leukemia it was 17.4%; in the test with MALME-3M melanoma, -29% (active). Also, the growth in the test with MDA-MB-231 breast is -33.3% (active); in the test with RXF 393 renal, -14.4% (active); with SF-268 CNS, 11.9%; with SF-295 CNS it was 47.6%; in the test on SF-539 CNS it was 31.3%; in the test on UACC-257 melanoma it was 71.7%. Also, the growth in the test on M14 melanoma was 36%.
On to `C#Cc1cccc(Nc2ncnc3cc(NC(=O)CCl)ccc23)c1`, for which the growth in the test with NCI-H23 lung was -63.5% (active); in the test with NCI-H226 lung, -42.2% (active); in the test with NCI-H322M lung, -16.4% (active); in the test with HOP-62 NSCLC it was -70.3% (active); with NCI-H460 lung, -58.7% (active); in the test with HOP-92 NSCLC, -75.3% (active). Further, the growth in the test on A549/ATCC NSCLC was -23.7% (active); in the test on 786-0 renal, -79.3% (active); in the test on COLO 205 colon it was -70.4% (active); in the test with DU-145 prostate, -96.8% (active); in the test with K-562 leukemia it was -15.6% (active); in the test with MALME-3M melanoma, -74.3% (active). Also, the growth in the test with MDA-MB-231 breast was -70.3% (active); with RXF 393 renal, -86.2% (active); in the test on SF-268 CNS it was -59.7% (active); with SF-295 CNS it was -82.5% (active); in the test on SF-539 CNS, -90.9% (active); in the test with UACC-257 melanoma, -7% (active). Further, the growth in the test on M14 melanoma is -87.4% (active).
With `COc1c2c(cc3c1C(=O)N[C@@H]1[C@@H](O)[C@@H](O)[C@H](O)C[C@@H]31)OCCO2`, the growth is 104% in the test on NCI-H23 lung; 92.6% in the test on NCI-H226 lung; 93.5% in the test on NCI-H322M lung; 109% with NCI-H460 lung; 91.6% in the test on HOP-92 NSCLC; 93.4% with NCI-H522 lung. In addition, the growth in the test on A549/ATCC NSCLC is 96.5%; with 786-0 renal it was 97.4%; in the test on COLO 205 colon, 103%; in the test on DU-145 prostate, 107%; with K-562 leukemia it was 95.6%; in the test with MALME-3M melanoma it was 106%. In addition, the growth in the test with MDA-MB-231 breast is 109%; in the test with RXF 393 renal, 102%; with SF-268 CNS it was 97.9%; in the test on SF-295 CNS it was 99.6%; with SF-539 CNS, 106%; in the test with UACC-257 melanoma, 98.8%. For the same compound, the growth in the test on M14 melanoma was 105%.
With `CN1C(=O)N2CN3CCCN(C3)CN3C(=S)NC1C23` (stereo not given), the growth was 103% in the test with NCI-H23 lung; 99.6% in the test on NCI-H226 lung; 105% in the test with NCI-H322M lung; 105% with NCI-H460 lung; 98.7% in the test on HOP-92 NSCLC; 95% with NCI-H522 lung. Besides, the growth was 87% in the test on A549/ATCC NSCLC; 102% with 786-0 renal; 117% in the test with COLO 205 colon; 103% in the test on DU-145 prostate; 97.1% in the test with K-562 leukemia; 112% in the test with MALME-3M melanoma. In addition, the growth in the test on MDA-MB-231 breast is 104%; in the test on RXF 393 renal it was 109%; with SF-268 CNS, 99.8%; in the test with SF-295 CNS, 105%; with SF-539 CNS, 103%; with UACC-257 melanoma it was 87.6%.
